# Reference: PubChem BioAssay (Tox21)
# Inconclusive results are not listed. Unmarked numbers belong to inactive results. The source made the active and inactive calls. Calls follow the shape of the dose curve; as a rule, active = well fitted curve in the direction sought with a large enough effect in the repeat runs; inconclusive = weak or mixed curves; inactive = no such curve, though single readings can be large; an effect the other way counts as inactive or inconclusive. Positions of bridges follow the written chain, without caps; N, C: chain ends. Non-standard residues stand in square brackets, D forms with d. Residues, ends and D or L forms follow the SMILES beside them. *: point of attachment. X2 = CC[C@H](C)CCCCC(=O)*; Orn = NCCC[C@H](N)C(=O)O; Dab = NCC[C@H](N)C(=O)O; Mpa = O=C(O)CCS
# Test: qHTS assay to identify small molecule antagonists of the thyroid receptor (TR) signaling pathway - cell viability counter screen (AID 743064); also: nearly all actives have a fitted effect of over 50% in size
# Details: GH3.TRE-Luc viability, CellTiter-Fluor, 24 h; series mostly up to 70.3 µM; activity change, negative = cytotoxic: at the top concentration
# In short: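 GH3.TRE-Luc rat pituitary cells carrying a TRE-luciferase reporter were treated with compound plus 1 nM T3 (final) for 23.5 h at 37 °C. Viability was then read in the same wells by CellTiter-Fluor fluorescence after a further 30 min.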
# % is scaled to controls: 0 for no effect and ±100 for the full control effect; potency is read from the fitted curve at half-maximal effect.
SMILES,Potency,"activity change, negative = cytotoxic [%]"
CC(=O)O[C@H]1C(=O)[C@@]2(C)[C@H]([C@H](OC(=O)c3ccccc3)[C@]3(O)C[C@H](OC(=O)[C@H](O)[C@@H](NC(=O)c4ccccc4)c4ccccc4)C(C)=C1C3(C)C)[C@]1(OC(C)=O)CO[C@@H]1C[C@@H]2O,0.266 µM (active),–
CCC(=O)NS(=O)(=O)c1ccc(-c2c(-c3ccccc3)noc2C)cc1,–,14.6
CN(C(=O)CO)c1c(I)c(C(=O)NCC(O)CO)c(I)c(C(=O)NCC(O)CO)c1I (centres undefined),–,11.3

# Test: qHTS assay to identify small molecule antagonists of the thyroid receptor (TR) signaling pathway (AID 743065); also: nearly all actives have a fitted effect of over 55% in size
# Details: GH3.TRE-Luc, T3-stimulated luciferase inhibition, 23.5 h; series mostly up to 70.3 µM; activity, negative = inhibition: at the top concentration
# In short: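 Antagonism measured as loss of luciferase signal in GH3 cells stably carrying a TRE-luciferase reporter, co-treated with compound and T3 (1 nM final) for 23.5 h at 37 C. Viability was read in the same well by CellTiter-Fluor.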
SMILES,"activity, negative = inhibition [%]",Potency
O=C(O)c1cccc(/C=C2/C[C@@H]3[C@@H](/C=C/[C@@H](O)C4CCCCC4)[C@H](O)C[C@@H]3O2)c1,-1.31,–
CC1(C)S[C@@H]2[C@H](NC(=O)[C@H](N)c3ccccc3)C(=O)N2[C@H]1C(=O)OCOC(=O)[C@@H]1N2C(=O)C[C@H]2S(=O)(=O)C1(C)C,1.29,–
NCCC(=O)[N-][C@@H](Cc1cnc[nH]1)C(=O)O.[Zn],3.44,–
C#CCOc1ccc2c(C)cc(=O)oc2c1,-2.85,–
OC[C@H]1O[C@@H](n2cnc3c2NC=NC[C@H]3O)C[C@@H]1O,0.415,–
O=P(O)(O)OC(CO)CO,-4.53,–
CCCCCCCCCCCCCCCC(=O)O[C@@H]1[C@@H](O)[C@@H](O)[C@@H]([C@H](NC(=O)[C@@H]2C[C@@H](CCC)CN2C)[C@H](C)Cl)O[C@@H]1SC,-17.5,–
CC(=O)O[C@H]1C[C@@]2(C)[C@@H](C[C@@H](O)[C@H]3[C@@]4(C)CC[C@@H](O)[C@@H](C)[C@@H]4CC[C@@]32C)/C1=C(\CCC=C(C)C)C(=O)O,-5.61,–
C[C@H](CSC(=O)c1ccccc1)C(=O)N1C[C@@H](Sc2ccccc2)C[C@H]1C(=O)O,-7.85,–
O=S(O)CNc1ccc(S(=O)(=O)c2ccc(NCS(=O)O)cc2)cc1,1.78,–
CC(=O)O[C@H]1C[C@@H]2CC[C@@H]3[C@H](CC[C@@]4(C)[C@H]3C[C@H](N3CC[N+](C)(C)CC3)[C@@H]4OC(C)=O)[C@@]2(C)C[C@@H]1N1CC[N+](C)(C)CC1,11.6,–
O=C1O[C@H]2[C@H](O)[C@@H]1OC(O)[C@H]2O (some centres undefined),6.52,–
CC(=O)Nc1ccc(NC(=S)NC(=O)c2ccc(C(C)(C)C)cc2)cc1,–,2.66 µM (active)
CC[C@H]1OC(=O)[C@H](C)[C@@H](O[C@H]2C[C@@](C)(OC)[C@@H](O)[C@H](C)O2)[C@H](C)[C@@H](O[C@@H]2O[C@H](C)C[C@H](N(C)C)[C@H]2O)[C@](C)(O)C[C@@H](C)[C@@H]2N[C@@H](COCCOC)O[C@@H]([C@H]2C)[C@]1(C)O,-11.6,–
Cn1c(=O)c2c(ncn2CCOC(=O)C(C)(C)Oc2ccc(Cl)cc2)n(C)c1=O,11.1,–
O=C(O)c1ccc(OCCn2ccnc2)cc1,-0.416,–

SMILES,"activity, negative = inhibition [%]",Potency
CO[C@@H]1[C@@H](O[C@@H]2O[C@H](C)[C@@H](O[C@H]3C[C@@](C)(O)[C@@H](OC(=O)CC(C)C)[C@H](C)O3)[C@H](N(C)C)[C@H]2O)[C@@H](CC=O)C[C@@H](C)[C@@H](O)/C=C/C=C/C[C@@H](C)OC(=O)C[C@H]1O,–,inactive
CCN(CC)CCOc1ccc2nc(N(C)C)sc2c1,-10,–
COc1cc([C@@H]2c3cc4c(cc3C(O[C@@H]3O[C@@H]5COC(c6cccs6)O[C@H]5[C@H](O)[C@H]3O)C3COC(=O)[C@@H]32)OCO4)cc(OC)c1O (some centres undefined),–,0.531 µM (active)
COCC1=C(C(=O)OC(C)OC(=O)OC(C)C)N2C(=O)[C@@H](NC(=O)/C(=N\OC)c3csc(N)n3)[C@H]2SC1 (some centres undefined),–,inactive
CC1=C(/C=C/C(C)=C/C=C/C(C)=C/C=C/C=C(C)/C=C/C=C(C)/C=C/C2=C(C)C(=O)CCC2(C)C)C(C)(C)CCC1=O,27,–
O=C1C(=O)c2ncccc2-c2cccnc21,–,1.68 µM (active)
CC[C@H](C)CCCCC(=O)N[C@@H](CCN)C(=O)N[C@H](C(=O)N[C@@H](CCN)C(=O)N[C@H]1CCNC(=O)[C@H]([C@@H](C)O)NC(=O)[C@H](CCN)NC(=O)[C@H](CCN)NC(=O)[C@H](CC(C)C)NC(=O)[C@@H](CC(C)C)NC(=O)[C@H](CCN)NC1=O)[C@@H](C)O (X2-[Dab]T[Dab][Dab][Dab][dL]L[Dab][Dab]T; lactam 4-C),-4.61,–
O=C(NCCNCC(O)COc1ccc(O)cc1)N1CCOCC1 (centres undefined),-2.88,–
CCOc1ccc(C[C@H]2NC(=O)CCSSC[C@@H](C(=O)N3CCC[C@H]3C(=O)N[C@@H](CCCN)C(=O)NCC(N)=O)NC(=O)[C@H](CC(N)=O)NC(=O)[C@H]([C@@H](C)O)NC(=O)[C@H]([C@@H](C)CC)NC2=O)cc1 ([Mpa][dY](Et)ITNCP[Orn]G-NH2; disulfide 1-6),0.0458,–
CC(C)CN(C[C@@H](O)[C@H](Cc1ccccc1)NC(=O)O[C@H]1CO[C@H]2OCC[C@H]21)S(=O)(=O)c1ccc(N)cc1,-4.9,–
CCCCCCCCCCCCCCCCCC(=O)OCC(C)O (centres undefined),0.187,–
CC(=O)O[C@H]1C(=O)[C@@]2(C)[C@H]([C@H](OC(=O)c3ccccc3)[C@]3(O)C[C@H](OC(=O)[C@H](O)[C@@H](NC(=O)c4ccccc4)c4ccccc4)C(C)=C1C3(C)C)[C@]1(OC(C)=O)CO[C@@H]1C[C@@H]2O,–,0.133 µM (active)
CCC(=O)NS(=O)(=O)c1ccc(-c2c(-c3ccccc3)noc2C)cc1,-0.207,–
CN(C(=O)CO)c1c(I)c(C(=O)NCC(O)CO)c(I)c(C(=O)NCC(O)CO)c1I (centres undefined),-0.157,–
CC(C(=O)O)c1ccc(N2Cc3ccccc3C2=O)cc1 (centres undefined),–,7.5 µM (active)
